Reference: article PMC4336329 (PLoS ONE, 2015)
Hit rate of the full screen: of about 310,000 compounds, about 14,000 (4.5%) showed an effect of 50% or more. The effect is printed as a negative number. Only a selection was taken, and strong results are over-represented in it overall.

The molecules below were run against human ether-à-go-go-related gene (hERG) potassium channel (human, UniProt Q12809) (assay: primary screen, population patch clamp on CHO cells stably expressing hERG; higher = less effect of the substance).
Sequence of human ether-à-go-go-related gene (hERG) potassium channel (Q12809 whole entry, looked up): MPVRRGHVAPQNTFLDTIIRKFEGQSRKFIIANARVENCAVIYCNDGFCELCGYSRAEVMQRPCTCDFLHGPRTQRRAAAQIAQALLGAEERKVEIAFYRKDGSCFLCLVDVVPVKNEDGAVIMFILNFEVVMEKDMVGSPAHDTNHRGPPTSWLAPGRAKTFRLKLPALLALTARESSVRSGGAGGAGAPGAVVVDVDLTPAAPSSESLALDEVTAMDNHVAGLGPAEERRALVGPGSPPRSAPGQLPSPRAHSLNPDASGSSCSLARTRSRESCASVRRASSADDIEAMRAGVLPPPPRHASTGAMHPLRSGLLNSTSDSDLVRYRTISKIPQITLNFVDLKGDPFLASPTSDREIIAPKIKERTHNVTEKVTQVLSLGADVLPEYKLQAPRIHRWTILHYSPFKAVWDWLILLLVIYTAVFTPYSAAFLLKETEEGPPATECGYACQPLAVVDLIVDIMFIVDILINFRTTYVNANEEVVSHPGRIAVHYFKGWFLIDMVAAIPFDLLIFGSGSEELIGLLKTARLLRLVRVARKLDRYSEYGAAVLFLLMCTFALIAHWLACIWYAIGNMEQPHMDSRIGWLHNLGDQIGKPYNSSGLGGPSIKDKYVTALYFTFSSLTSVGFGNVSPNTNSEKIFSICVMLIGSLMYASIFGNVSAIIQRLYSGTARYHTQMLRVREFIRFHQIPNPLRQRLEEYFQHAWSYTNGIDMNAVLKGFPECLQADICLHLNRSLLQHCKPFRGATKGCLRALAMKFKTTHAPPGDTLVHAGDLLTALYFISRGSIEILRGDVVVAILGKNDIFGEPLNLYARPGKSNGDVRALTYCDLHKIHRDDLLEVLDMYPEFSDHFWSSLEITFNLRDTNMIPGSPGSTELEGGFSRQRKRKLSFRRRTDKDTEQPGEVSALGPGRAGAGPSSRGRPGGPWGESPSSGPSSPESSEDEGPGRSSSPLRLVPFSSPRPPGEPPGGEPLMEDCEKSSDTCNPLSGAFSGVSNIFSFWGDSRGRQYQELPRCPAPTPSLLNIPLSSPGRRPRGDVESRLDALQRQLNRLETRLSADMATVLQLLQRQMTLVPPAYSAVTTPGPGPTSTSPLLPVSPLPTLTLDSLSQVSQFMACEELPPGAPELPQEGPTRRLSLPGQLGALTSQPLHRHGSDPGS
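Also: peak tail current of the secondary pulse compared with the same well before compound.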

Row | SMILES | hERG current change (%, negative = inhibition) at 10uM
1 | CCCCCn1c(SCCOCC)nc2c1c(=O)[nH]c(=O)n2C | -46.8%
2 | Cc1ccc(CNC(=O)CSc2nc(N3CCCCC3)nc(N3CCCCC3)n2)cc1 | 7.64%
3 | CN(CC(=O)Nc1ccccc1Cl)C(=O)COC(=O)CNC(=O)c1ccc(Br)o1 | -61.4%
4 | CCCCC(=O)N1CCN(c2nc3ccc(F)cc3s2)CC1 | -65.3%
5 | CCCSc1nsc(NC(=O)CC)n1 | -30.5%
6 | CCN(CC(=O)NC(C)(C)C)C(=O)c1ccc(Br)cc1 | 2.64%
7 | O=C(COc1ccc2ccc(=O)oc2c1)NC1CCCC1 | 13.4%
8 | COc1ccc(CC2(CO)CCN(Cc3cnn(-c4ccccc4)c3)CC2)cc1 | -77.6%
9 | Cc1ccc(N=Nc2c(N)n[nH]c2N)cc1 | 24.5%
10 | CCOc1ccc(N(C(C)C(=O)NCc2ccco2)S(C)(=O)=O)cc1 (stereo not drawn) | -2.31%
11 | CC(C)(C)c1ccc(-c2conc2N)cc1 | 5.58%
12 | O=C(/C=C/c1ccccc1)NCC1(c2ccccc2)CCOCC1 | -9.11%
13 | COc1ccc(OCC(=O)NNC(=S)NC(=O)c2ccc([N+](=O)[O-])cc2)cc1 | 15.6%
14 | COc1ccc(-c2nn(C)c3sc(C(=O)NCCN(C)C)cc23)cc1OC | 15.4%
15 | Cc1ccc(N(CC(O)CN2CCCCC2)S(=O)(=O)c2ccccc2)cc1 (stereo not drawn) | -68%
16 | COc1cccc(-c2ncc3ccccn23)c1.O=C(O)C(=O)O | -5%
17 | O=C(O)c1ccccc1CSc1nnnn1-c1ccccc1 | 12.6%
18 | COCCN(Cc1cc2c(C)cc(C)cc2nc1Cl)C(=O)c1ccccc1F | 44.3%
19 | Cc1cc2ccccc2c(=O)[nH]1 | 16.5%
20 | CCOc1cc(C(=O)CCC(=O)OCC(=O)Nc2ccc(C)c(S(=O)(=O)N(C)C)c2)ccc1O | -32.7%
21 | Cc1nc2ncnn2c(C)c1C/C=C/c1ccccc1 | -15.3%
22 | CC(NC(=O)CN1CCN(c2cccc(Cl)c2)CC1)c1ccccc1 (stereo not drawn) | 4.34%
23 | COc1cccc(NC(=O)C2C3C=CC(C3)C2C(=O)O)c1 (stereo not drawn) | 8.61%

Row | SMILES | hERG current change (%, negative = inhibition) at 10uM
24 | O=C1NC(=O)/C(=C\c2ccc(Sc3ccc(Cl)cc3)o2)N1 | 2.37%
25 | Cc1ccc(NC(=O)CSc2nc(=O)n(CCN3CCOCC3)c3c2CCCC3)cc1 | -27.5%
26 | CC(C)/C=C/CN1CCC(Oc2ccc(C(=O)N3CCCC3)cc2)CC1 | -35.3%
27 | COc1ccc(C(=O)NC2CC3CCCC(C2)N3Cc2ccccc2)cc1 (stereo not drawn) | -53.5%
28 | O=C1NC(=O)C(=Cc2cc([N+](=O)[O-])ccc2N2CCCCC2)C(=O)N1 | 7.84%
29 | O=C(NCCCc1ccccc1)c1ccc(CS(=O)Cc2ccc(Cl)cc2)o1 (stereo not drawn) | -74.3%
30 | COc1ccc(OC)c(NC(=O)NNC(=O)c2cc3occc3[nH]2)c1 | 14.3%
31 | C/C(=N\NC(=O)CCCOc1ccc(Cl)cc1C)c1ccc(C)o1 | 3.58%
32 | COc1ccc(CCNC(=O)COc2ccc([N+](=O)[O-])cc2)cc1 | -31.1%
33 | COc1ccc(OCCN(C)Cc2c(O)ccc3ccccc23)cc1 | 19%
34 | CCOc1ccccc1CN1CCN(Cc2ccon2)CC1CCO (stereo not drawn) | -42.6%
35 | Nn1c(SCc2ccccc2)nnc1C1CCCCC1 | 7.68%
36 | COc1ccc(S(=O)(=O)N2CCN(Cc3cccc(F)c3)CC2)cc1 | -3.34%
37 | O=C(NC(=S)Nc1cccnc1Cl)c1ccc(Cl)cc1 | 15.5%
38 | CCNc1nc2c(c(=O)n(C)c(=O)n2C)n1Cc1ccc(Cl)cc1 | -7.07%
39 | COc1ccccc1N(CC(=O)NCCSCc1ccco1)S(=O)(=O)c1ccccc1 | -26.6%
40 | CCOC(=O)Cc1nnc(NC(=O)CSc2ncc(-c3ccccc3)nn2)s1 | -58.7%
41 | CCNC(=S)N1CCC(c2nc3ccccc3s2)CC1 | -25.7%
42 | O=c1[nH]c(SCc2ccccc2)nc2ccsc12 | 5.3%
43 | CN(c1ccccc1)C(c1ccc(F)cc1)c1nnnn1CC1CCCO1.Cl (stereo not drawn) | -14.1%
44 | O=C(Nc1nnc(-c2ccco2)s1)c1ccccc1 | 8.26%
45 | CCOc1ccc(C(=O)C2CCN(C(=O)c3ccc([N+](=O)[O-])cc3)CC2)cc1 | -79.9%
46 | O=C(Nc1cccc(-c2ccc(N3CCOCC3)nn2)c1)c1ccc(Cl)cc1 | -3.12%

Row | SMILES | hERG current change (%, negative = inhibition) at 10uM
47 | COc1cc(C)c(CNCCc2c[nH]c3ccccc23)cc1C.O=C(O)C(=O)O | -36.9%
48 | CCC(Sc1nncn1C)C(=O)Nc1nnc(-c2ccccc2Cl)s1 (stereo not drawn) | -11%
49 | Cc1ccc(C(c2sc3nc(C)nn3c2O)N2CCN(c3ccc(F)cc3)CC2)cc1 (stereo not drawn) | -65.2%
50 | COc1cc(CN(C)CC2CCCN(CCc3ccc(F)cc3)C2)c(Cl)cc1O (stereo not drawn) | -30%
51 | CCCC(=O)Nc1ccc2c(c1)nc(CN1CCN(C(=O)OCC)CC1)n2CC | 9.54%
52 | N#Cc1ccc(OCC(=O)N(C2CCCCC2)C2CCS(=O)(=O)C2)cc1 (stereo not drawn) | -50.1%
53 | CCc1ccccc1NC(=O)c1cc(S(=O)(=O)N(C)C)ccc1N1CCCC1 | -32.2%
54 | O=C(O)CC(CC(=O)Nc1ccccc1C(=O)O)c1ccccc1 (stereo not drawn) | 3.3%
55 | Cc1ccc(-n2c(-c3ccncc3)n[nH]c2=S)c(C)c1 | 13.7%
56 | CN(C)S(=O)(=O)c1ccc(NC(=O)C2CC(=O)N(Cc3ccccc3Cl)C2)cc1 (stereo not drawn) | -0.379%
57 | C=CCc1ccc(OCC(O)CN2CCC(Cc3ccccc3)CC2)c(OC)c1.Cl (stereo not drawn) | -77.5%
58 | COC(=O)c1ccc(CSc2nc3sc(C)c(C)c3c(=O)[nH]2)cc1 | 0.764%
59 | CCN(CC)CC#CCC(O)(c1ccccc1)C1CCCC1.Cl (stereo not drawn) | -11.7%
60 | O=C(Nc1ccc2c(c1)OCO2)C1CCN(S(=O)(=O)c2ccc3c(c2)OCCO3)CC1 | 7.45%
61 | CC(C)(C)C(=O)NC(=S)Nc1ccccc1C(=O)NC1CCCCC1 | -18%
62 | CCCc1nc2ccccc2c(C(=O)O)c1CC | 1.82%
63 | Nc1cc(N)nc(SCC(=O)Nc2ccc3c(c2)OCCCO3)n1 | 8.03%
64 | CCN(CC)CC#CCC(O)(c1ccccc1)c1ccc(Br)cc1.Cl (stereo not drawn) | -50.1%
65 | Cn1c(N2CCOCC2)nc2c1c(=O)n(Cc1ccc(Cl)cc1)c(=O)n2C | -54.5%
66 | C=CCNC(=O)CCCOc1cc(C)ccc1C | -9.84%
67 | COC(=O)c1sccc1NC(=O)c1cc(OC)c(OC)c(OC)c1 | 3.09%
68 | COC(=O)c1ccc(COc2cccc3c2OC(C)(C)C3)cc1 | 28.7%
69 | CCCCCn1c(CN2CCCCC2CC)nc2c1c(=O)n(C)c(=O)n2C (stereo not drawn) | -44.7%

Row | SMILES | hERG current change (%, negative = inhibition) at 10uM
70 | Cc1ccc(S(=O)(=O)/C(C#N)=C/c2c(N3CCN(C)CC3)nc3ccccn3c2=O)cc1 | -59.1%
71 | C=CCOC(=O)C1=C[C@@H](c2ccccc2)[C@H](CCCO)[C@@H](OCC)O1 | -9.65%
72 | CCN1CCN(CC(=O)N2N=C(c3cccs3)CC2c2ccc(OC)cc2)C(=O)C1=O (stereo not drawn) | -8.83%
73 | CCOC(=O)c1ccc(NCc2cccnc2)cc1 | 0.518%
74 | COc1ccc(/C=C(\NC(=O)c2ccco2)C(=O)N2CCOCC2)cc1 | 0.365%
75 | Cc1ccc(S(=O)(=O)N(C)c2c(C)ccc(S(=O)(=O)N3CCN(C)CC3)c2C)cc1 | -60.8%
76 | CC(C)(C)OC(=O)CNC(=O)c1nc[nH]c1C(=O)N1CC[NH2+]CC1.[Cl-] | 4.07%
77 | O=C(N1CCN(c2ccccc2)CC1)C1(S(=O)(=O)c2ccc(Cl)cc2)CC1 | -42.1%
78 | Cc1ccc(OCCOC(=O)c2cc(S(=O)(=O)N3CCCCC3)ccc2N2CCOCC2)cc1 | -9.24%
79 | COc1ccc(CNC(=O)CN(Cc2ccc(Cl)cc2)C(=O)c2csnn2)cc1 | -71.7%
80 | CC(NC(=O)c1ccc(Cl)cc1)c1nnc(SCC(=O)NC2=NCCS2)n1C (stereo not drawn) | 22.3%
81 | CCCCN(CC)C(=O)c1n[nH]c(=O)c2ccccc12 | 2.92%
82 | CCOC(=O)c1cccc(NC(=O)CSc2nnc(COc3ccc(Cl)cc3)o2)c1 | 16.3%
83 | Cc1ccccc1C(=O)N1CCN(CCNC(=O)C(=O)Nc2ccc(Br)cc2)CC1 | -68.8%
84 | COc1cc(CNCCc2ccccc2)ccc1OCc1ccc(Cl)nc1.Cl | -39.5%
85 | C[C@H](NC(=O)N1CCn2c1nc1ccccc12)C(=O)NCc1ccccc1 | -13.6%
86 | COc1ccc(CCNC(=O)C2CCC(=O)N(C3CCCCCC3)C2)cc1 (stereo not drawn) | 8.9%
87 | CC(C)CC(NS(=O)(=O)c1cccc(C(=O)O)c1)C(=O)O (stereo not drawn) | 44.6%
88 | COCCNCC(=O)NC12CC3CC(CC(C3)C1)C2 | 8.91%
89 | COc1cccc(CNS(=O)(=O)c2ccc3c(c2)CC(C)N3C(=O)C2CC2)c1 (stereo not drawn) | 18.5%
90 | C/C=C/c1ccc(OCC(O)CNCC(c2ccc(OC)cc2)N(C)C)c(OC)c1.O=C(O)C(=O)O (stereo not drawn) | -66.5%
